Consider 37 compounds from PubChem BioAssay AID1345085 (National Center for Advancing Translational Sciences (NCATS), 2018).

Results filed as inconclusive are left out. Values without a mark were called inactive. Activity calls are given as the source filed them. Calls come from the whole dose curve; as a rule, active = well fitted cell-killing curve with a large enough effect; inconclusive = small, poorly fitted or top-dose-only effect, or effect the other way; inactive = no such curve, though single readings can be large or run the other way.
% is set by controls: 0 for no effect and ±100 for the full control effect; potency is the fitted concentration of half-maximal effect.

The experiment relates to Es-2. Description: Confirmatory qHTS for gynecologic anti-cancer compounds from libraries of approved drugs and bioactive compounds. Note: nearly all actives have a fitted effect of over 55% in size. The conditions noted are these: gynecologic cancer cell panel viability, ATPlite luminescence, 48 h; series mostly up to 57.6 µM; activity change, negative = viability loss: at the top concentration. The procedure, abridged:
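Cells (1,000/well) were plated, left 16 h at 37 C/5% CO2, then given compound at 11 concentrations (1:3) from 57.5 uM to 0.977 nM for 48 h. ATPlite luminescence after 15 min at room temperature gave IC50 values.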
A general note: Quantitative high-throughput screening tests each substance at several concentrations.
As to `Cc1nc(N)sc1-c1ccnc(Nc2ccc(N3CCOCC3)cc2)n1`, the Potency is 9.68 µM (active).
For the compound `CC(C)C[C@H](NC(=O)[C@H](CCc1ccccc1)NC(=O)CN1CCOCC1)C(=O)N[C@@H](Cc1ccccc1)C(=O)N[C@@H](CC(C)C)C(=O)[C@@]1(C)CO1`, the Potency is 3.06 µM (active).
With `COC(C(=O)N1Cc2[nH]nc(NC(=O)c3ccc(N4CCN(C)CC4)cc3)c2C1)c1ccccc1` (configuration not stated), the “activity change, negative = viability loss” value was 30.1%.
For `Cc1ccc(C(=O)N(CCCN)C(c2nc3cc(Cl)ccc3c(=O)n2Cc2ccccc2)C(C)C)cc1` (configuration not stated), the Potency is 3.85 µM (active).
As to `CCCc1nn(C)c2c(=O)[nH]c(-c3cc(S(=O)(=O)N4CCN(C)CC4)ccc3OCC)nc12`, the “activity change, negative = viability loss” value is 8%.
The same measure, in the same setting: the same measure for `O=C1Cc2cc(CCN3CCN(c4nsc5ccccc45)CC3)c(Cl)cc2N1`: 12.2%.
`Cc1cc(C(=O)N2CCN(c3cccc(Cl)c3)CC2)n(-c2ccccc2)n1`: the Potency was 2.43 µM (active).
In the case of `CC[C@@]1(O)C(=O)OCc2c1cc1n(c2=O)Cc2cc3c(CN(C)C)c(O)ccc3nc2-1`, the Potency is 0.193 µM (active).
The same measure, in the same setting: the same measure for `CCS(=O)(=O)c1cccc(-c2cc(C(=O)NC3CCN(C)CC3)c(C)c3[nH]c4ncc(C)cc4c23)c1`: 5.99 µM (active); for `C[C@@H](Oc1cc(-c2cnn(C3CCNCC3)c2)cnc1N)c1c(Cl)ccc(F)c1Cl`: 15.3 µM (active); for `CCOc1cc2ncc(C#N)c(Nc3ccc(F)c(Cl)c3)c2cc1NC(=O)/C=C/CN(C)C`: 24.3 µM (active).
For `Nc1nccc(Oc2ccc(NC(=O)c3c[nH]cc(-c4ccc(F)cc4)c3=O)cc2F)c1Cl`, the Potency was 34.3 µM (active).
As to `CCCCN(CCCC)CC(O)c1cc(Cl)cc2c1-c1ccc(Cl)cc1/C2=C/c1ccc(Cl)cc1` (configuration not stated), the “activity change, negative = viability loss” value was -28.3%.
Turning to `Cc1cnc(Nc2ccc(F)cc2Cl)nc1-c1c[nH]c(C(=O)NC(CO)c2cccc(Cl)c2)c1` (configuration not stated), the “activity change, negative = viability loss” value is -11.1%.
With `CN1C(=O)C(Cc2c[nH]c3ccccc23)NC1=S` (configuration not stated), the “activity change, negative = viability loss” value is -13.7% [at 19.5 µM].
Consider `Cc1cc(Nc2nc(N[C@@H](C)c3ccc(F)cc3)c(C#N)cc2F)n[nH]1`, for which the Potency was 21.7 µM (active).
The same measure, in the same setting: the result for `NC(=O)Nc1cc(-c2cccc(F)c2)sc1C(=O)NC1CCCNC1` (configuration not stated) reads 0.344 µM (active).
Turning to `O=c1cc(CN2CCOCC2)occ1OCCCCCSc1ccnc2cc(C(F)(F)F)ccc12`, the “activity change, negative = viability loss” value is -3.9%.
Take `CCCCc1nc2cc(/C=C/C(=O)NO)ccc2n1CCN(CC)CC`: the Potency is 1.09 µM (active).
On the same count and under the same terms, the same measure for `O=C(c1ccc(/C=C/c2n[nH]c3ccccc23)cc1)N1CCNCC1`: 27.3 µM (active).
`CCN(CC)CCCC(C)Nc1ccnc2cc(Cl)ccc12` (configuration not stated): the “activity change, negative = viability loss” value is -3.69% [at 19.5 µM].
With `CC(Oc1ccc2[nH]nc(/C=C/c3cnn(CCO)c3)c2c1)c1c(Cl)cncc1Cl` (configuration not stated), the Potency was 4.32 µM (active).
Still for that read-out and setting: the same measure for `CCC1C(=O)N(C)c2cnc(Nc3ccc(C(=O)NC4CCC(N5CCN(CC6CC6)CC5)CC4)cc3OC)nc2N1C(C)C` (configuration not stated): 1.22 µM (active); for `Fc1cc(-c2cccc3ncc(-c4cnn(C5CCNCC5)c4)nc23)cc(F)c1CN1CCOCC1`: 21.7 µM (active).
As to `CCN[C@H]1C[C@H](C)S(=O)(=O)c2sc(S(N)(=O)=O)cc21`, the “activity change, negative = viability loss” value is 0.905%.
`Cc1cnc(Nc2cccc(CN3CCOCC3)c2)nc1Nc1cccc(S(=O)(=O)NC(C)(C)C)c1`: the Potency was 6.11 µM (active).
The same measure, in the same setting: the result for `O=C(NOCC1CC1)c1ccc(F)c(F)c1Nc1ccc(I)cc1Cl` reads 1.53 µM (active); that for `CC1=C(CO)C(=O)O[C@@H]([C@@H](C)[C@H]2CC[C@H]3[C@@H]4C[C@H]5O[C@]56[C@@H](O)C=CC(=O)[C@]6(C)[C@H]4CC[C@]23C)C1`, 2.66 µM (active).
Same read-out and setting: the same measure for `CC(C)Oc1ccc(C(=O)NC(CNC(=O)CN(C)C)Cc2ccc(-c3cn4cccc(C(C)O)c4n3)cc2)cc1Cl` (configuration not stated): 0.385 µM (active); for `Cn1c(=O)c(-c2c(Cl)cccc2Cl)cc2cnc(Nc3cccc(C(=O)O)c3)nc21`: 2.73 µM (active); for `CCc1c2c(nc3ccc(O)cc13)-c1cc3c(c(=O)n1C2)COC(=O)[C@]3(O)CC`: 0.0385 µM (active).
Take `COc1cc2c(c(OC)c1OC)-c1ccc(OC)c(=O)cc1[C@@H](NC(C)=O)CC2`: the Potency is 0.0708 µM (active).
On the same count and under the same terms, the result for `CN1CCN(Cc2ccc(NC(=O)Nc3ccc(Oc4cc(NC(=O)C5CC5)ncn4)cc3)cc2C(F)(F)F)CC1` reads 0.544 µM (active); that for `Cc1nc(Nc2n[nH]c3c2CN(C(=O)NC(CN(C)C)c2ccccc2)C3(C)C)c2sccc2n1` (configuration not stated), 4.32 µM (active).
For the compound `Nc1ncn([C@@H]2O[C@H](CO)[C@@H](O)[C@H]2O)c(=O)n1`, the Potency is 12.2 µM (active).
On the same count and under the same terms, the same measure for `CCN1CCN(Cc2ccc(-c3cc4c(NC(C)c5ccccc5)ncnc4[nH]3)cc2)CC1` (configuration not stated): 27.3 µM (active).
In the case of `CN(C)/N=N/c1nc[nH]c1C(N)=O`, the “activity change, negative = viability loss” value was -10.7%.
